The list shows a part of the results. The true hit rate is not given.
Target: furin, P09958
Assay: furin cleavage Z-score vs untreated control; higher = more cleavage, active = 3.5 or more, inactive = 1 or less, 8 variable residues between constant flanks
Outline: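 Furin-free reactions served as the baseline for the cleavage Z-score, which is the log read count lowess-adjusted and scaled by median absolute deviation. Counts came from released DNA, adapter-tagged by PCR and sequenced. Purified furin had cut 8-mer peptides fused to a cDNA oligonucleotide on magnetic beads during 7.5, 15 or 30 min at 1:10 enzyme:substrate.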
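Note: purified furin at 1:10 enzyme:substrate in 50 mM HEPES pH 7.5.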

Chain of furin, P09958 (P09958 whole entry): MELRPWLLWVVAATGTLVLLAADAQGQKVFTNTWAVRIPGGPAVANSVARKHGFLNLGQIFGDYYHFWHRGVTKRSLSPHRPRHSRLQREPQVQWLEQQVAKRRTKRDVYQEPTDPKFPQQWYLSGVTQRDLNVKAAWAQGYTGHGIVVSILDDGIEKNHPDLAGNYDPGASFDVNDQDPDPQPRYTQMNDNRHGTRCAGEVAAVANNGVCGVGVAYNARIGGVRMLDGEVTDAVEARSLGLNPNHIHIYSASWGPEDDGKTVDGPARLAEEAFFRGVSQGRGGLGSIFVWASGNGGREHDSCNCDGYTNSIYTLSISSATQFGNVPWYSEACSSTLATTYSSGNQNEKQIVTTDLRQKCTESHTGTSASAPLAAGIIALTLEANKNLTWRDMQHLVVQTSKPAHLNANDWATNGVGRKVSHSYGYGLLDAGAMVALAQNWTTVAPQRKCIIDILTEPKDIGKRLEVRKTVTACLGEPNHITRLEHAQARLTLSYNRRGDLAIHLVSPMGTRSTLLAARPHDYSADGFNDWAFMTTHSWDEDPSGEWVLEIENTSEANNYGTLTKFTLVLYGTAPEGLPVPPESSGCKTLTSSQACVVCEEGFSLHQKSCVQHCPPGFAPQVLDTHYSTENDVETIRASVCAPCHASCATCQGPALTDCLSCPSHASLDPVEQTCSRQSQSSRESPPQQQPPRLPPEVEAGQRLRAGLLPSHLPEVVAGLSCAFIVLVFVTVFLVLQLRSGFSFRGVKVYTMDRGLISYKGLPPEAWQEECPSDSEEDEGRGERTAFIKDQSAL

| Sequence | furin cleavage Z-score (7.5 min) | furin cleavage Z-score (15 min) | furin cleavage Z-score (30 min) |
| --- | --- | --- | --- |
| CASTPCSLHLAGNASASA [HC2525] | 0.933 (inactive) | 1.1 | 1.05 |
| CAEMPCHRPSAGNASASA [HC2326] | 0.275 (inactive) | 1.07 | -0.483 (inactive) |
| CASKKRKKKHAGNASASA [FS-720] | -0.105 (inactive) | 0.768 (inactive) | 1.79 |
| CAVLSRDGRKAGNASASA [FS-105] | -1.15 (inactive) | 0.968 (inactive) | 0.203 (inactive) |
| CAVLSGKPAIAGNASASA [HC1004] | -1.21 (inactive) | -0.08 (inactive) | -0.703 (inactive) |
| CASATRRKRHAGNASASA [FS-145] | 10.8 (active) | 9.07 (active) | 8.87 (active) |
| CASAHREPRLAGNASASA [FS-143] | -0.537 (inactive) | -2.16 (inactive) | -0.735 (inactive) |
| CAVLSRRKRHAGNASASA [FS-1430] | 13.5 (active) | 13.1 (active) | 9.48 (active) |
| CAPRYRRKRHAGNASASA [FS-1552] | 10.8 (active) | 11.7 (active) | 10.8 (active) |
| CARNMWSGTFAGNASASA [HC1187] | 1.59 | -0.0231 (inactive) | 2.71 |
| CAIDILAGYGAGNASASA [HC1085] | 0.177 (inactive) | -2.37 (inactive) | -1.48 (inactive) |
| CATFTIETITAGNASASA [HC895] | -1.54 (inactive) | -0.657 (inactive) | -0.39 (inactive) |
| CARKDRGASKAGNASASA [FS-1826] | -0.0944 (inactive) | -0.514 (inactive) | 0.14 (inactive) |
| CACDLDPQARAGNASASA [HC1492] | -0.128 (inactive) | -0.812 (inactive) | -1.68 (inactive) |
| CAREKRWSVSAGNASASA [FS-2256] | 0.749 (inactive) | 1.64 | 3.68 (active) |
| CAREKRRQRNAGNASASA [FS-2135] | 2.7 | 5.06 (active) | 5.01 (active) |
| CAREKRRGVTAGNASASA [FS-1819] | 0.463 (inactive) | -0.946 (inactive) | 0.55 (inactive) |
| CAREKRPSRSAGNASASA [FS-488] | 3.53 (active) | 6.66 (active) | 4.77 (active) |
| CADLSRPSRSAGNASASA [FS-757] | 0.456 (inactive) | 1.72 | 2.66 |
| CAMMLLISQAAGNASASA [HC529] | -0.436 (inactive) | -0.997 (inactive) | 1.3 |
| CADKMEECSQAGNASASA [HC1814] | -0.565 (inactive) | 0.769 (inactive) | -0.546 (inactive) |
| CARYSAPPGDAGNASASA [HC1543] | -1 (inactive) | 0.134 (inactive) | -1.47 (inactive) |
| CAEINRVAACAGNASASA [HC1611] | 0.443 (inactive) | -0.785 (inactive) | -0.701 (inactive) |

| Sequence | furin cleavage Z-score (7.5 min) | furin cleavage Z-score (15 min) | furin cleavage Z-score (30 min) |
| --- | --- | --- | --- |
| CARYNRPPREAGNASASA [FS-378] | 9.4 (active) | 8.69 (active) | 7.85 (active) |
| CAYHGRIPREAGNASASA [FS-1619] | 4.85 (active) | 5.6 (active) | 4.92 (active) |
| CAGYELQGREAGNASASA [FS-534] | -1.04 (inactive) | -1.1 (inactive) | -1.02 (inactive) |
| CARDGRYTPCAGNASASA [FS-2903] | 0.99 (inactive) | -0.489 (inactive) | -0.0469 (inactive) |
| CAEHNRTPREAGNASASA [FS-20] | 6.46 (active) | 6.63 (active) | 5.97 (active) |
| CASKFGYGAKAGNASASA [HC1420] | 0.531 (inactive) | 0.331 (inactive) | -1.23 (inactive) |
| CALAPGAKQNAGNASASA [HC362] | 0.735 (inactive) | -0.827 (inactive) | 0.525 (inactive) |
| CAVVCCSMSQAGNASASA [HC2102] | -0.199 (inactive) | 0.851 (inactive) | 0.49 (inactive) |
| CATKLITWGAAGNASASA [HC651] | 0.877 (inactive) | -0.214 (inactive) | -0.337 (inactive) |
| CALYGNEGCGAGNASASA [HC203] | -0.0812 (inactive) | 1.22 | 0.228 (inactive) |
| CARRHVGPGEAGNASASA [HC1112] | -0.341 (inactive) | -0.961 (inactive) | -0.867 (inactive) |
| CARRRRHPDDAGNASASA [FS-3063] | 3.1 | 4.81 (active) | 3.91 (active) |
| CARRRRHPDEAGNASASA [FS-1785] | 5.6 (active) | 5.56 (active) | 4.6 (active) |
| CARRRRHAGEAGNASASA [FS-2404] | 6.46 (active) | 4.9 (active) | 5.66 (active) |
| CATDNLKCPCAGNASASA [HC1214] | 0.631 (inactive) | -2.12 (inactive) | -1.25 (inactive) |
| CATEEAIYQCAGNASASA [HC1488] | 0.306 (inactive) | -0.635 (inactive) | 1.07 |
| CAQTLLFNILAGNASASA [HC1063] | 0.309 (inactive) | -0.599 (inactive) | 0.404 (inactive) |
| CATTSCSGSWAGNASASA [HC1877] | -0.56 (inactive) | -0.299 (inactive) | -0.313 (inactive) |
| CAEGPCHRPSAGNASASA [HC2336] | 0.811 (inactive) | 0.167 (inactive) | 0.259 (inactive) |
| CARPYRCKIKAGNASASA [FS-3032] | -0.856 (inactive) | -0.224 (inactive) | 1.6 |
| CARPFRSFVPAGNASASA [FS-2499] | 0.343 (inactive) | 1.12 | 0.335 (inactive) |
| CARPFRYKRKAGNASASA [FS-1402] | 7.84 (active) | 8.54 (active) | 7.38 (active) |
| CAIITRYKRKAGNASASA [FS-338] | 6.56 (active) | 6.04 (active) | 6.05 (active) |

Reference: the supplement of paper PMC3545927
